LMP1 NFkB inh: Epstein-Barr LMP1 NF-kappaB reporter inhibition; LMP1-induced NF-kappaB luciferase reporter cells, luminescence; inhibition, % at 12.5 µM; 350,000 compounds, 0.69% hits; in the data active = inhibition above about 41%; inconclusive = no clear call, values can overlap the other calls;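 note: 0% = neutral control wells and 100% = reference inhibitor control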
TWEAK-Fn14 inh: blocks TWEAK-Fn14 interaction in a reporter cell assay; TWEAK-stimulated Fn14 reporter cells, luciferase luminescence, 8 h; 360,000 compounds, 2% hits; inhibition, % at 10 µM; in the data active = inhibition above about 50%
TROY signal inh: blocks TROY-dependent signaling in reporter cells; Q293 LMP1-TROYcd NF-kB luciferase reporter, 4 h; 360,000 compounds, 0.98% hits; inhibition, % at 10 µM;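 active = compounds whose plate-normalised and pattern-corrected inhibition of the luciferase reporter signal at the single screening dose is 50% or more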
HSF1 activator: increases HSF-1 driven luciferase reporter signal. 300,000 compounds, 1.7% hits. activation, % at 9 µM. NIH3T3-HGL HSF-1 luciferase reporter, MG132, 8 h; 100% = twice DMSO control signal. AID 504408;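 active = mean replicate activation of at least 50% with a set share of replicates each reaching 50%; inconclusive = only one of those two conditions met; inactive = mean below 50% and too few replicates reaching it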;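 note: 0% = median of the neutral control wells and 100% = twice that signal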
HSF1 inhib: HSF1 inhibition. 300,000 compounds, 0.77% hits. AID 2098. NIH3T3-HGL HSE-luciferase, MG132-induced, luminescence 8 h; active compounds read low. activity change, negative = inhibition, % at 7.5 µM (by protocol);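 active = more than half of replicate wells show activity change below -50%, luminescence cut by over half; inconclusive = some wells, but at most half, below -50%; inactive = no replicate well below -50%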;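 note: luciferase reports HSF-1 transcriptional activity via heat shock element; 0% = median of DMSO wells and -100% = zero luminescence signal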
LGR2 inh: inhibitors of bursicon-induced Drosophila LGR2 receptor cAMP signaling; HEK293 LGR2, CRE-luciferase, bursicon-stimulated, 4 h; inhibition, % at 9.99 µM; 380,000 compounds, 0.35% hits;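 active = drop in luminescence signal, shown as inhibition above about 50% in the replicate tests, limit read from the data, passing the limit was not always enough; inconclusive = probably only some replicates passing the limit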;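 note: agonist challenge used bursicon conditioned medium at about half maximal strength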
* hit, by the source's call. Shown are actives, neighbours in structure and some others; about 3.6% of the full set was active somewhere.

What do the screens show for `CC1=Nc2ccccc2/C1=C/c1sc(=N)n(-c2nccs2)c1O`?
LMP1 NFkB inh: 29; TWEAK-Fn14 inh: 101*; TROY signal inh: 74*; HSF1 activator: -15; HSF1 inhib: -21; LGR2 inh: -2

What do the screens show for `O=C(CN1CCOCC1)N1CCCCN2[C@H](C1)[C@H](c1ccc(C#Cc3ccccc3F)cc1)[C@@H]2CO`?
LGR2 inh: 8

What do the screens show for `CC(=O)Nc1c(Br)cc2c(c1Br)C(=O)c1ccccc1-2`?
LMP1 NFkB inh: 5; TWEAK-Fn14 inh: 27; TROY signal inh: -6; LGR2 inh: 14

What do the screens show for `COc1ccc(C(CC(=O)c2ccc(C)cc2)Sc2ccccc2N)cc1` (configuration not stated)?
LMP1 NFkB inh: -50; TWEAK-Fn14 inh: 70*; TROY signal inh: 11; LGR2 inh: 32

How did CN(C)c1nc(NC(C)(C)C)nc(SCC(=O)Nc2ccccc2)n1 do in these assays?
LMP1 NFkB inh: 10; TWEAK-Fn14 inh: -17; TROY signal inh: 26; HSF1 activator: 66*; HSF1 inhib: 22; LGR2 inh: -8

What do the screens show for `Cc1ccc(S(=O)(=O)N2C[C@H]3n4c(=O)ccc(=O)n4C[C@H](OC(=O)NCC4CCCCC4)[C@@]3(O)C2)cc1`?
LMP1 NFkB inh: 4; TWEAK-Fn14 inh: 61*; TROY signal inh: 16; LGR2 inh: 25

How did N#Cc1cccc(-c2ccc3c(c2)[C@H]2[C@H](CCN2S(=O)(=O)c2ccccc2)[C@@H](CO)N3)c1 do in these assays?
LGR2 inh: 3

What do the screens show for `CCOC(=O)[C@H]1[C@H]2COc3ccc(C)cc3[C@@H]2N2C(=O)CN(Cc3ccc(Cl)cc3)C(=O)[C@@]12C`?
LMP1 NFkB inh: -2; TWEAK-Fn14 inh: -6; TROY signal inh: 4; LGR2 inh: 11

What do the screens show for `CC1=NNC(=O)C1CCC(=O)N/N=C/C(Br)=C/c1ccccc1` (configuration not stated)?
LMP1 NFkB inh: 6; TWEAK-Fn14 inh: 4; TROY signal inh: -15; HSF1 activator: 88*; HSF1 inhib: 67

What do the screens show for `COCCCNC(=O)c1cc(-c2cccnc2)nc2ccccc12`?
LMP1 NFkB inh: -5; TWEAK-Fn14 inh: 30; TROY signal inh: 57*; HSF1 activator: -2; HSF1 inhib: -6; LGR2 inh: 5

Results for O=C(Nc1ccccc1)c1cn2ccccc2n1 ?
LMP1 NFkB inh: 42*; TWEAK-Fn14 inh: 89*; TROY signal inh: 45; HSF1 activator: 11; HSF1 inhib: -5; LGR2 inh: inconclusive

How did COc1cc(C2C(C#N)=C(N)N(c3cccnc3)C3=C2C(=O)CCC3)ccc1O (configuration not stated) do in these assays?
LMP1 NFkB inh: -4; TWEAK-Fn14 inh: 21; TROY signal inh: 15; HSF1 activator: -8; HSF1 inhib: -4; LGR2 inh: -2

Results for O=C(/C(=C(\[O-])c1ccccc1)[n+]1ccc2ccccc2c1)c1ccccc1 ?
LMP1 NFkB inh: -11; TWEAK-Fn14 inh: 6; TROY signal inh: 1; HSF1 activator: 4; HSF1 inhib: -4; LGR2 inh: 2

What do the screens show for `COc1cccc2c1C(=O)c1c(O)c3c(c(O)c1C2=O)C[C@@](O)(C(C)=O)C[C@@H]3O[C@H]1C[C@H](N)[C@H](O)[C@H](C)O1`?
LMP1 NFkB inh: 91*; TWEAK-Fn14 inh: 96*; TROY signal inh: 69*; LGR2 inh: 100*

What do the screens show for `C[C@@H]1CN([C@@H](C)CO)C(=O)c2cccc(NC(=O)Nc3ccc(F)cc3)c2O[C@H]1CN(C)CC1CCCCC1`?
LGR2 inh: -5

What do the screens show for `Cc1c(CNCC(C)c2ccccc2)c(C(=O)O)c(C)n1Cc1ccccc1` (configuration not stated)?
LMP1 NFkB inh: -6; TWEAK-Fn14 inh: -4; TROY signal inh: -1; HSF1 activator: -19; HSF1 inhib: -12; LGR2 inh: -14

Results for COc1ccc(-c2nn(-c3ccccc3)cc2/C=C(\CC(=O)O)c2nc3ccccc3s2)cc1OC ?
LMP1 NFkB inh: 3; TWEAK-Fn14 inh: -8; TROY signal inh: -40; HSF1 activator: -78; HSF1 inhib: -70*; LGR2 inh: -39

Results for O=C(COC(=O)c1ccccc1C(=O)c1ccccc1)NCCc1ccccc1 ?
LMP1 NFkB inh: -7; TWEAK-Fn14 inh: -4; TROY signal inh: -5; HSF1 activator: 55*; HSF1 inhib: 17; LGR2 inh: -7

Results for CC(=O)NC(C)c1cc(Cl)c2cccnc2c1O (configuration not stated) ?
LMP1 NFkB inh: 9; TWEAK-Fn14 inh: 11; TROY signal inh: -6; LGR2 inh: -3

What do the screens show for `CCCCCCCCCc1nc2sc3c(c2c(=O)n1NC(=O)c1ccc([N+](=O)[O-])cc1)CC(C)(C)OC3`?
LMP1 NFkB inh: 3; TWEAK-Fn14 inh: 56*; TROY signal inh: 42; HSF1 activator: -21; HSF1 inhib: -2; LGR2 inh: 24

What do the screens show for `COc1ccc(/C=C2\CCc3ccccc3C2=O)cc1OC`?
LMP1 NFkB inh: 8; TWEAK-Fn14 inh: 14; TROY signal inh: -45; HSF1 activator: 68*; HSF1 inhib: 30; LGR2 inh: -29

Results for COc1ccc2nc(SCC(C)=O)c(C#N)cc2c1 ?
LMP1 NFkB inh: -38; TWEAK-Fn14 inh: 44; TROY signal inh: -20; HSF1 activator: 84*; HSF1 inhib: 37; LGR2 inh: -16

How did O=C(O)c1cccc(NC(=S)NC(=O)c2ccc(-c3ccccc3)cc2)c1 do in these assays?
LMP1 NFkB inh: -16; TWEAK-Fn14 inh: 1; TROY signal inh: -58; HSF1 activator: -67; HSF1 inhib: -58*; LGR2 inh: -82

Results for NC(=O)c1ccsc1NC(=O)c1ccc2c(c1)CCCC2 ?
LMP1 NFkB inh: -69; TWEAK-Fn14 inh: 48; TROY signal inh: 20; HSF1 activator: 18; HSF1 inhib: 3; LGR2 inh: 63*

How did O=C(NCC[C@H]1CC[C@H](NS(=O)(=O)c2ccc(F)cc2)[C@@H](CO)O1)c1ccccc1F do in these assays?
LGR2 inh: 5

Results for Cc1noc(C)c1NC(=O)Nc1ccc2c(c1)C(=O)N([C@@H](C)CO)C[C@H](C)[C@@H](CN(C)Cc1ccccc1)OCCCC[C@@H](C)O2 ?
LGR2 inh: 0

How did Cc1c(C(=O)OCC2CCCO2)[nH]c2c1C(=O)CC(c1ccco1)C2 (configuration not stated) do in these assays?
LMP1 NFkB inh: 6; TWEAK-Fn14 inh: -19; TROY signal inh: 5; HSF1 activator: 57*; HSF1 inhib: 18

Results for O=C(Nc1ccc(F)cc1)N1CC(=O)N2[C@H](CO)[C@H](c3ccc(C#CC4CC4)cc3)[C@H]2C1 ?
LGR2 inh: 0

What do the screens show for `COCC(=O)N(C)C[C@@H]1Oc2ncc(C#CC3(O)CCCC3)cc2C(=O)N([C@H](C)CO)C[C@H]1C`?
LGR2 inh: -41
